Results filed as inconclusive are left out. Calls of active or inactive are those of the source. Unless noted, calls follow the shape of the dose curve; as a rule, active = well fitted curve in the direction sought with a large enough effect; inconclusive = small, poorly fitted or top-dose-only effect, or another doubt; inactive = no such curve, though single readings can be large; an effect the other way counts as inactive or inconclusive.

The nature of assay [1]: qHTS Assay for Lipid Storage Modulators (AID 1519; calls by dose curve; as to activity change, negative = inhibition: % is scaled to controls: 0 for no effect and ±100 for the full control effect). To be noted: Drosophila S3 cells, BODIPY lipid droplet/cell ratio, laser cytometry, cells loaded with oleic acid; for activity change, negative = inhibition: at 57.5 µM (top of the series). The method, boiled down:
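Cells seeded at 5,000 per well were treated with compounds over a concentration series and loaded with oleic acid (400 uM, as added). Lipid droplet fluorescence (488 nm excitation, 500-530 nm channel) was read by laser-scanning cytometry and normalized to 20 uM Triacsin C.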

Assay [2] deals with ATP-dependent 6-phosphofructokinase (Trypanosoma brucei brucei) (UniProt O15648). Kind of assay: qHTS Assay to Find Inhibitors of T. brucei phosphofructokinase: hit validation (AID 492961).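 Also: luminescence reports ADP formed as PFK phosphorylates fructose-6-phosphate with ATP; % is scaled to controls: 0 for no effect and ±100 for the full control effect.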 To be noted: T. brucei PFK, ADP-Glo luminescence; series mostly up to 24.3 µM. The method in brief: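 Reaction: 0.1 M triethanolamine pH 8.0, 5 mM MgCl2, F6P 0.5 mM, ATP 0.1 mM, PFK 1.25 nM, 45 min RT. Read-out: ADP-Glo luminescence. Analysis: concentration-response fits, classed by r2 and efficacy.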
ATP-dependent 6-phosphofructokinase (Trypanosoma brucei brucei), sequence (O15648 whole entry, looked up): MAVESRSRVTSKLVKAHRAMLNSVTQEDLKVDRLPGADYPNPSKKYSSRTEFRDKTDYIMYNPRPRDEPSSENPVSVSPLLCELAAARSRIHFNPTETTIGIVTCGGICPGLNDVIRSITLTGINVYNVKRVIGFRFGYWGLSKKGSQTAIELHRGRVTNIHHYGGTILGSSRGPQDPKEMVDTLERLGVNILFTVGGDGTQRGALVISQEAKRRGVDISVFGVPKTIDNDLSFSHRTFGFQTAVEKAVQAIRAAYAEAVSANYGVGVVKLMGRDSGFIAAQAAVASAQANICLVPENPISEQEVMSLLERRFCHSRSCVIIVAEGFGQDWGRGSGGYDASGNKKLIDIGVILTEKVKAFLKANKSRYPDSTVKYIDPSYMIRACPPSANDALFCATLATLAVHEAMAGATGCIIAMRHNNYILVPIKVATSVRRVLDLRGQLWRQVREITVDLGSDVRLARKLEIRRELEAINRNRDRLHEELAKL
In general terms: Quantitative high-throughput screening tests each substance at several concentrations.

In assay [3] the target is Luciferin 4-monooxygenase (Photinus pyralis) (UniProt P08659). Nature of the assay: Biochemical firefly luciferase enzyme assay for NPC (AID 624030).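 Also: purified P. pyralis luciferase at 10 nM with luciferin and ATP substrate; 0% = DMSO and -100% = full luciferase inhibition by PTC124 control; nearly all actives have a fitted effect of over 70% in size.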 To be noted: purified P. pyralis luciferase, luminescence, 5 min; series mostly up to 24.9 µM. The method in brief:
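Counter-screen for direct inhibition of the luciferase enzyme by approved-drug library compounds, run at 10 nM enzyme in 50 mM Tris acetate (final). Luminescence was read within 5 min of enzyme-buffer addition and normalized to PTC124 versus DMSO (0%).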

Assay [4] in a line: qHTS profiling for inhibitors of Plasmodium falciparum proliferation (AID 504749). Also: potency is read from the fitted curve at half-maximal effect.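 As to activity, negative = inhibition: 0% = DMSO vehicle and full inhibition = artemisinin control.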 As to all read-outs here: nearly all actives have a fitted effect of over 60% in size. To be noted: P. falciparum in erythrocytes, SYBR Green DNA, 72 h; for activity, negative = inhibition: at 28.7 µM (top of the series). The method in brief:
(§1)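 P. falciparum-infected erythrocytes (0.3% parasitemia, 2.5% hematocrit final) were exposed to compounds for 72 h at 37 C in 5% CO2, then lysed with SYBR Green buffer overnight at room temperature; parasite DNA fluorescence was normalized to artemisinin and DMSO controls.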

For assay [5], the system named is 3D7. The assay is described as above. To be noted: P. falciparum in erythrocytes, SYBR Green DNA, 72 h; series mostly up to 12.8 µM. The method in brief: as §1
For assay [6], the system named is CP201. The description is as above. To be noted: P. falciparum in erythrocytes, SYBR Green DNA, 72 h; series mostly up to 12.8 µM. The method in brief: as §1
For assay [7], the system named is CP211. The description is as above. The conditions noted are these: P. falciparum in erythrocytes, SYBR Green DNA, 72 h; series mostly up to 12.8 µM. The method, boiled down:
as §1

Assay [8] concerns CP237. The assay is described as above. To be noted: P. falciparum in erythrocytes, SYBR Green DNA, 72 h; series mostly up to 12.8 µM. The method in brief:
as §1

The subject of assay [9] is CP262. The description is as above. To be noted: P. falciparum in erythrocytes, SYBR Green DNA, 72 h; series mostly up to 12.8 µM. The method in brief:
as §1

Assay [10] relates to CP268. The assay is described as above. To be noted: P. falciparum in erythrocytes, SYBR Green DNA, 72 h; series mostly up to 12.8 µM. The method in brief: as §1
The subject of assay [11] is CP305. The description is as above. To be noted: P. falciparum in erythrocytes, SYBR Green DNA, 72 h; series mostly up to 12.8 µM. The method, boiled down: as §1
In assay [12] the test system is CP315. The description is as above. To be noted: P. falciparum in erythrocytes, SYBR Green DNA, 72 h; series mostly up to 12.8 µM. The method in brief:
as §1

In assay [13] the test system is CP329. The assay is described as above. The conditions noted are these: P. falciparum in erythrocytes, SYBR Green DNA, 72 h; series mostly up to 12.8 µM. The method in brief:
as §1

In assay [14] the test system is JCK. The description is as above. The conditions noted are these: P. falciparum in erythrocytes, SYBR Green DNA, 72 h; series mostly up to 12.8 µM. The method in brief: as §1
For assay [15], the system named is PC49. The description is as above. To be noted: P. falciparum in erythrocytes, SYBR Green DNA, 72 h; series mostly up to 12.8 µM. The method, boiled down: as §1
Assay [16] deals with Ubiquitin carboxyl-terminal hydrolase 1 (Homo sapiens) (UniProt O94782). Nature of the assay: Inhibitors of USP1/UAF1: Pilot qHTS (AID 504865).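 Also: rhodamine fluorescence freed from ubiquitin-rhodamine substrate followed over time; top concentration of the series differs between compounds; % is scaled to controls: 0 for no effect and ±100 for the full control effect; nearly all actives have a fitted effect of over 35% in size.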 The conditions noted are these: purified USP1/UAF1, Ub-rhodamine cleavage fluorescence; series mostly up to 114 µM. The method in brief: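 Kinetic fluorescence assay: 1nM USP1/UAF1, 15 min compound preincubation, then 150nM Ub-Rho; 480/540 nm.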
Ubiquitin carboxyl-terminal hydrolase 1 (Homo sapiens), sequence (O94782 whole entry, looked up): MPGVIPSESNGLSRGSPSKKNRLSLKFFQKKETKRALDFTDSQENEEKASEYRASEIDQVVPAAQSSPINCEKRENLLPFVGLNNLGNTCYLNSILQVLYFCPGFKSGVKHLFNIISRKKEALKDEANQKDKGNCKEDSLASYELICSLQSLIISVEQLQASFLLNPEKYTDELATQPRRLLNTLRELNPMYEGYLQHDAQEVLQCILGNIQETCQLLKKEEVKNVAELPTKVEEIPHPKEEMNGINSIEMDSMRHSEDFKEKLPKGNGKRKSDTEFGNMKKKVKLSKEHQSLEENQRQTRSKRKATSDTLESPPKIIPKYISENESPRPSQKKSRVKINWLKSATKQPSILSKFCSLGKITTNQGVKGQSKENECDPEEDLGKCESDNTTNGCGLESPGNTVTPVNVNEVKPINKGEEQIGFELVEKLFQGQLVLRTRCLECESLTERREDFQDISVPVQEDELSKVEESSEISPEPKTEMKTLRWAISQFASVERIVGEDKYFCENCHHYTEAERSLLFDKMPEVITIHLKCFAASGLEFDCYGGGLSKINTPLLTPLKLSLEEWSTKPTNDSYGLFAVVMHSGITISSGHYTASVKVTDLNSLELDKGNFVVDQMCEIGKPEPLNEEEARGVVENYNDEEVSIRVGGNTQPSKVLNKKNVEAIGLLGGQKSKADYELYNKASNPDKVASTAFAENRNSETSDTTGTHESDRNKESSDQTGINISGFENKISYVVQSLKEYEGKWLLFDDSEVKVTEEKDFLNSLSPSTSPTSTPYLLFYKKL

Assay [17] has as its system C2A. Nature of the assay: qHTS profiling for inhibitors of Plasmodium falciparum proliferation (AID 504749). Also: nearly all actives have a fitted effect of over 60% in size. Also: potency is read from the fitted curve at half-maximal effect.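 As to activity, negative = inhibition: 0% = DMSO vehicle and full inhibition = artemisinin control.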 The conditions noted are these: P. falciparum in erythrocytes, SYBR Green DNA, 72 h; series mostly up to 12.8 µM. The method, boiled down:
as §1

Assay [18] has as its system HB3. Described as above. The conditions noted are these: P. falciparum in erythrocytes, SYBR Green DNA, 72 h; series mostly up to 12.8 µM. The method, boiled down:
as §1

The subject of assay [19] is PAD. Described as above. To be noted: P. falciparum in erythrocytes, SYBR Green DNA, 72 h; series mostly up to 12.8 µM. The method, boiled down: as §1
Assay [20] deals with CP252. The description is as above. To be noted: P. falciparum in erythrocytes, SYBR Green DNA, 72 h; series mostly up to 12.8 µM. The method in brief:
as §1

Where [21] appears, read: measured here: cell count channel max response.
Where [22] appears, read: measured here: lipid channel max response.

Luciferin 4-monooxygenase (Photinus pyralis), sequence (P08659 whole entry, looked up): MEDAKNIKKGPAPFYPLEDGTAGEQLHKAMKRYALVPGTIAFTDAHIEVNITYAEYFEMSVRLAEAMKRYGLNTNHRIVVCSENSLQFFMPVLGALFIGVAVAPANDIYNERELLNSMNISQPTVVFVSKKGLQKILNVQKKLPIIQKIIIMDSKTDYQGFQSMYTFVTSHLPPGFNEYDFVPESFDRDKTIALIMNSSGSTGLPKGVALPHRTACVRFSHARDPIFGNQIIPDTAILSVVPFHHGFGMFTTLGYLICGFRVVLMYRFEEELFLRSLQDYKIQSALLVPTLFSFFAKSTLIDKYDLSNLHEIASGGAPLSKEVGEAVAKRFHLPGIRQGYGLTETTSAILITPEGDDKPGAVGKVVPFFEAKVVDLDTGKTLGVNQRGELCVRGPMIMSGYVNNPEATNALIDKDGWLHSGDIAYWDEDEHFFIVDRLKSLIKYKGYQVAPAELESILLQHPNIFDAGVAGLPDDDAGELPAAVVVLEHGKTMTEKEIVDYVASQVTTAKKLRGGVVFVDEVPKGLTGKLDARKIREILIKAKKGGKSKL

For `CC(=O)O[C@@]1(C(C)=O)CCC2C3CC(C)C4=CC(=O)CC[C@@]4(C)C3CC[C@]21C` (stereo not given in full), in assay [1], the activity change, negative = inhibition was -11.6% (inactive). For the same compound, the max response was 4.77% in assay [1] (setting [21]) and -5.62% in [1] (setting [22]). Further, in [2], the result was inactive. The Potency entry in assay [3], in assay [5], in [6], in assay [7], in assay [8] and in assay [9] was “inactive” each time. The Potency result in assay [10], in assay [11], in assay [12], in assay [13], in [14] and in assay [15] was “inactive” throughout. Besides, the Potency in assay [4] (parasite line B) was 12.6 µM (active).
In the case of `COC(=O)[C@H]1[C@@H]2C[C@@H]3c4[nH]c5ccccc5c4CCN3C[C@H]2CC[C@H]1O`, the activity change, negative = inhibition in assay [1] was 4.52% (inactive). Also, the max response in [1] (setting [21]) was 12.3%; in assay [1] (setting [22]) it was 17.8%. The Potency result in [16] was “inactive”.
Take `CC[C@H](CC[C@@H](C)C1CC[C@H]2[C@@H]3CC=C4C[C@@H](O)CC[C@]4(C)[C@H]3CC[C@]12C)C(C)C` (stereo not given in full): the activity change, negative = inhibition in assay [1] was -0.0175% (inactive). Further, the max response in [1] (setting [21]) was found to be 43.5%; in assay [1] (setting [22]), 42.8%. Besides, in [16], the Potency entry is “inactive”.
Turning to `N[C@H](Cc1ccc(O)cc1)C(=O)O`, the activity change, negative = inhibition in [1] is 2.68% (inactive). Further, the max response in assay [1] (setting [21]) was -25.6%; in assay [1] (setting [22]), -23%. In addition, the Potency result in assay [16] is “inactive”.
As for `NC(CCC(=O)N[C@@H](CS)C(=O)NCC(=O)O)C(=O)O` (stereo not given in full), the activity change, negative = inhibition in assay [1] was 8.76% (inactive). The max response in assay [1] (setting [21]) is 11.9%; in assay [1] (setting [22]) it was 24.8%. The compound was classed as inactive in [2]. For the same compound, the Potency entry in assay [16], in assay [3], in assay [6], in assay [9] and in assay [12] was “inactive” in each case. Besides, the Potency in assay [5] is 6.31 µM (active); in assay [17], 10 µM (active); in [8], 3.55 µM (active); in assay [18], 3.16 µM (active); in assay [19] it was 6.31 µM (active).
`C[C@@H]1O[C@@H](O[C@H]2[C@H](Oc3cc(O)c4c(c3)O[C@H](c3ccc(O)cc3)CC4=O)O[C@H](CO)[C@@H](O)[C@@H]2O)[C@H](O)[C@H](O)[C@H]1O`: in assay [1], the activity change, negative = inhibition is -1.6% (inactive). Moreover, the max response in assay [1] (setting [21]) was -6.96%; in assay [1] (setting [22]), -9.22%. In addition, the Potency entry in [16] is “inactive”.
Regarding `N[C@@H]1C(O)OC(CO)C(O)C1O` (stereo not given in full), in assay [1], the activity change, negative = inhibition was 5.31% (inactive). For the same compound, the max response in assay [1] (setting [21]) was 7.77%; in assay [1] (setting [22]) it was 20.8%. Besides, the result in [2] was inactive. Also, the Potency entry in assay [16], in [3], in assay [5], in [17], in [6] and in [7] was “inactive” throughout. Also, the Potency result in assay [8], in assay [20], in assay [10], in [11], in assay [12] and in assay [13] was “inactive” each time. Also, the Potency result in assay [18], in assay [14], in [19] and in assay [15] was “inactive” throughout. The activity, negative = inhibition in [4] (parasite line A) was 3.86% (inactive).
In the case of `CC(=O)OCC(=O)[C@@]12OC3(CCCC3)OC1CC1C3CCC4=CC(=O)C=C[C@@]4(C)[C@]3(F)C(O)C[C@]12C` (stereo not given in full), the activity change, negative = inhibition in [1] was 9.16% (inactive). Also, the max response in assay [1] (setting [21]) was -2.26%; in [1] (setting [22]), 7.71%. For the same compound, the compound was classed as inactive in [2]. The Potency result in assay [3], in assay [17], in assay [6], in assay [7], in assay [9] and in [10] was “inactive” throughout. The Potency entry in assay [11], in assay [12], in [13], in [14] and in [15] was “inactive” each time.
On to `CCC(C)C(=O)OC1CC(O)C=C2C=CC(C)C(CCC(O)CC(O)CC(=O)O)C21` (stereo not given), for which the activity change, negative = inhibition in [1] is 5.21% (inactive). Moreover, the max response in [1] (setting [21]) stood at 11.3%; in assay [1] (setting [22]) it was 17.6%. Also, the Potency entry in assay [16], in assay [3], in assay [5], in [17], in assay [6] and in assay [7] was “inactive” throughout. For the same compound, the Potency result in assay [8], in [20], in [9], in assay [10], in [11] and in [12] was “inactive” throughout. For the same compound, the Potency result in [13], in [18], in [14], in assay [19] and in [15] was “inactive” each time. Further, the activity, negative = inhibition is -1.64% (inactive) in [4] (parasite line A) and -21.8% (inactive) in [4] (parasite line B).

(Values after PubChem BioAssay (NCATS).)
